{
  "source": "PubChem BioAssay AID1751",
  "about": "(National Center for Advancing Translational Sciences (NCATS), 2009)",
  "note": "Where “and” joins values, the source holds several entries; their conditions need not be identical. Equal entries are not always repeated. Inconclusive results are not listed. Calls of active or inactive are those of the source. Calls follow the shape of the dose curve; as a rule, active = well fitted activation curve with a large enough effect; inconclusive = small, poorly fitted or top-dose-only effect; inactive = no such curve, though single readings can be large or run the other way.",
  "data": [
    {"target": "Pyruvate kinase PKM (Homo sapiens) (UniProt P14618)", "sequence (P14618 whole entry, looked up, canonical isoform)": "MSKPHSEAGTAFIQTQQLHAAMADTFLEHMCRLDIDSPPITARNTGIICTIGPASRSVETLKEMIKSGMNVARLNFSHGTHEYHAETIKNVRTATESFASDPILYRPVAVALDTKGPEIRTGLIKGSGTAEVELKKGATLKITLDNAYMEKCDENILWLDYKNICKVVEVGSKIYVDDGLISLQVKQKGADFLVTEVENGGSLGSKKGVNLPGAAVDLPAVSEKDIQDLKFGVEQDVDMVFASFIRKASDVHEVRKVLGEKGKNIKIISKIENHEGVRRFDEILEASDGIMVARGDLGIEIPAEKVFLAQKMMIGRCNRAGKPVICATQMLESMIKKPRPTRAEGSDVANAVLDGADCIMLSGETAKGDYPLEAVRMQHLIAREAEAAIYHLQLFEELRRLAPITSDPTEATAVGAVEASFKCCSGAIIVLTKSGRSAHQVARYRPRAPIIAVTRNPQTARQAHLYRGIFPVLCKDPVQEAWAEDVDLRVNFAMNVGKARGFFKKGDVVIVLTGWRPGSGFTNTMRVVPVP", "assay": "Confirmation Concentration-Response Assay for Activators of Human Muscle isoform 2 Pyruvate Kinase", "conditions": "purified hPK-M2, Kinase-Glo ATP luminescence, 1 h; series mostly up to 57.5 µM", "source_text": "NIH Chemical Genomics Center [NCGC] Matthew G. Vander Heiden, M.D., Ph.D. [Harvard Medical School, 77 Avenue Louis Pasteur, Boston, MA 02115] MLPCN Grant: 1 R03 MH085679-01 NCGC Assay Overview: Human pyruvate kinase muscle 2 (hPK-M2) enzyme was supplied as a highly purified (>95% pure) preparation from Harvard Medical School and assayed for its ability to generate ATP from ADP using phosphoenolpyruvate (PEP) as a substrate. ATP generation was detected in a coupled reaction by luciferase-mediated luminescence, an ATP-dependent process. Pyruvate kinase substrates, PEP and ADP, were present in the assay at Km and approximately 10-fold below Km respectively. The enzyme was assayed at an intermediate level of activity to screen for both inhibitors and activators.\nNCGC Assay Protocol Summary: Three uL of substrate mix (at r.t.) in assay buffer (50 mM Imidazole pH7.2, 50 mM KCl, 7 mM MgCl2, 0.01% Tween 20, 0.05% BSA) was dispensed into white solid bottom 1,536 well microtiter plates so that the final concentrations of substrates in the assay were 0.1 mM ADP and 0.5 mM PEP. 23 nL of compound were delivered by a pin tool and 1 uL of enzyme mix (final concentration of 0.1 nM) in assay buffer (4 degree Celsius) was added. Plates were incubated at room temperature for 1 hour. Two uL of detection mix (Kinase-Glo, Promega; at 4 degree Celsius protected from light) was added and luminescence read by a ViewLux (Perkin Elmer) at 1 second exposure/plate. Data were normalized to the uninhibited (column 3) and AC100 inhibition (no enzyme in column 2). To monitor activation, the first column contained a titration of the activator, NCGC00031955-03 (16-point 1:2 dilutions in duplicate starting at 57 uM) and the first 16 rows of column 4 contained 57 uM of NCGC00031955-03.", "values": [
      {"molecule": "Cc1cc2c(s1)c1cnn(Cc3ccc(Cl)cc3)c(=O)c1n2C", "Potency": "201 nM (active)"},
      {"molecule": "COC(=O)CSC1=NS(=O)(=O)c2ccccc21", "Potency": "inactive"},
      {"molecule": "Cc1ccc(S(=O)(=O)N2CCCN(S(=O)(=O)c3ccc4c(c3)OCCO4)CC2)cc1", "Potency": "398 nM (active)"},
      {"molecule": "O=S(=O)(c1ccc2ccccc2c1)N1CCN(S(=O)(=O)c2c(F)cccc2F)CC1", "Potency": "56.6 nM (active)"},
      {"molecule": "O=S(=O)(c1ccc2c(c1)OCCO2)N1CCN(S(=O)(=O)c2ccccn2)CC1", "Potency": "505 nM (active)"},
      {"molecule": "Cc1cc2c(s1)c1cnn(Cc3ccc(C)c(F)c3F)c(=O)c1n2C", "Potency": "56.6 nM (active)"},
      {"molecule": "O=S(=O)(c1cccc(F)c1)N1CCN(S(=O)(=O)c2ccc3c(c2)OCCO3)CC1", "Potency": "284 nM (active)"},
      {"molecule": "O=S(=O)(c1ccc2c(c1)OCCO2)N1CCN(S(=O)(=O)c2ccccc2F)CC1", "Potency": "56.6 nM (active)"},
      {"molecule": "COc1ccc(Cn2ncc3c4sc(C)cc4n(C)c3c2=O)cc1F", "Potency": "127 nM (active)"},
      {"molecule": "O=S(=O)(c1ccc2c(c1)OCCO2)C1CCN(S(=O)(=O)c2c(F)cccc2F)CC1", "Potency": "713 nM (active)"},
      {"molecule": "CCc1cc2c(s1)c1cnn(Cc3ccccc3F)c(=O)c1n2C", "Potency": "63.5 nM (active)"},
      {"molecule": "C[C@@H]1CN(S(=O)(=O)c2ccc3c(c2)OCCO3)CCN1S(=O)(=O)c1c(F)cccc1F", "Potency": "2530 nM (active)"},
      {"molecule": "COc1cc(F)c(S(=O)(=O)N2CCN(S(=O)(=O)c3ccc4c(c3)OCCO4)CC2)c(F)c1", "Potency": "17.9 nM (active)"},
      {"molecule": "Cn1c2cc(B(O)O)sc2c2cnn(Cc3ccccc3F)c(=O)c21", "Potency": "6350 nM (active)"},
      {"molecule": "O=S(=O)(/N=C(/Sc1ccccc1)c1ccccc1)c1ccccc1", "Potency": "inactive"},
      {"molecule": "Cn1c2cc(C#N)sc2c2cnn(Cc3ccccc3F)c(=O)c21", "Potency": "11.3 µM (active) and 22.5 nM (active)"},
      {"molecule": "O=C(CN1C(=O)N/C(=C\\c2cccn2-c2cccc(C(=O)O)c2)C1=O)Nc1ccccc1F", "Potency": "inactive"},
      {"molecule": "Cc1nc2ccc(S(=O)(=O)N3CCN(S(=O)(=O)c4c(F)cccc4F)CC3)cc2s1", "Potency": "63.5 nM (active)"},
      {"molecule": "Cc1cc2c(s1)c1cnn(Cc3ccc(F)cc3F)c(=O)c1n2C", "Potency": "25.3 nM (active)"},
      {"molecule": "Cc1cc2c(s1)c1cnn(Cc3ccc(C(F)(F)F)cc3F)c(=O)c1n2C", "Potency": "16000 nM (active)"},
      {"molecule": "Cc1cc2c(s1)c1cnn(Cc3ccc(S(C)(=O)=O)cc3)c(=O)c1n2C", "Potency": "4500 nM (active)"},
      {"molecule": "O=S(=O)(c1ccc2c(c1)OCO2)N1CCN(S(=O)(=O)c2c(F)cccc2F)CC1", "Potency": "127 nM (active)"},
      {"molecule": "CSc1cc2c(s1)c1cnn(Cc3ccccc3F)c(=O)c1n2C", "Potency": "14.2 nM (active)"},
      {"molecule": "Cc1cc(C)nc(SCCc2ccncc2)n1", "Potency": "inactive"},
      {"molecule": "Cc1cc2c(s1)c1cnn(Cc3cc(C(F)(F)F)cc(Cl)c3F)c(=O)c1n2C", "Potency": "20.1 nM (active)"},
      {"molecule": "Cc1cc2[nH]c3c(=O)n(Cc4ccccc4F)ncc3c2s1", "Potency": "inactive"},
      {"molecule": "COc1ccc(S(=O)(=O)N2CCN(S(=O)(=O)c3c(F)cccc3F)CC2)cc1", "Potency": "56.6 nM (active)"},
      {"molecule": "COc1cccc(S(=O)(=O)N2CCN(S(=O)(=O)c3ccc4c(c3)OCCO4)CC2)c1", "Potency": "63.5 nM (active)"},
      {"molecule": "O=S(=O)(c1c(F)cccc1F)N1CCN(S(=O)(=O)c2c(F)cccc2F)CC1", "Potency": "50.5 nM (active)"},
      {"molecule": "O=S(=O)(c1ccc2c(c1)OCCO2)N1CCN(S(=O)(=O)c2c(F)ccc(O)c2F)CC1", "Potency": "31.8 nM (active)"},
      {"molecule": "O=C(/C=C/c1cccc(Cl)c1)c1nc2ccccc2[nH]1", "Potency": "inactive"},
      {"molecule": "C[C@@H]1CN(S(=O)(=O)c2c(F)cccc2F)CCN1S(=O)(=O)c1ccc2c(c1)OCCO2", "Potency": "1790 nM (active)"},
      {"molecule": "O=S(=O)(NC1CCN(S(=O)(=O)c2ccc3c(c2)OCCO3)C1)c1c(F)cccc1F", "note": "(stereo not drawn)", "Potency": "17900 nM (active)"}
    ]}
  ]
}
